Screening data (PubChem)
GRIN3A LBD mod – binders of NR3A ligand-binding domain, primary screen, biophysical, differential scanning fluorimetry, uHTS; Glutamate receptor ionotropic, NMDA 3A (GRIN3A) ligand-binding domain; NR3A LBD differential scanning fluorimetry, Tm shift; 0% = protein alone, 100% = glycine-bound protein; Tm shift relative to glycine control, % at 25 µM; 2.5% of 340,000 active;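 active = melting temperature shift of at least 10% of the positive control shift, at one fixed dose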
KLK7 zymogen act – proKLK7 zymogen activators, primary screen, biochemical, fluorescence intensity; Kallikrein-7 (Homo sapiens), P49862; purified proKLK7, EDANS-DABCYL substrate fluorescence; 100% is mature enzyme control, 0% vehicle; activation, % at 7 µM; 0.9% of 370,000 active; AID 652039, 2013;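 active = activation above the mean of all tested compounds plus 3 SD, computed per campaign excluding outliers beyond control limits, cut at about 13% in these data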
ADAM10 inh – human ADAM10 inhibitors, primary screen, biochemical, QFRET, HTS; recombinant ADAM10, EDANS/DABCYL FRET peptide cleavage, 3 h; inhibition, % at 7 µM; 0.62% of 370,000 active; AID 720582, 2013; Disintegrin and metalloproteinase domain-containing protein 10 (Homo sapiens), O14672;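 active = inhibition above a per-campaign cutoff equal to the mean of compounds falling between control-based bounds plus 3 SD, cut at about 20% in these data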;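 note: 0% = DMSO wells while the 100% control is not disclosed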
FAS-TE inh – FAS thioesterase domain inhibitors, primary screen, biochemical, fluorescence intensity, uHTS; 0.67% of 360,000 active; inhibition, % at 15 µM; recombinant FAS-TE, OMFH fluorogenic substrate, fluorescence endpoint; Fatty acid synthase (Homo sapiens), P49327;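 active = compounds whose normalised, plate-corrected inhibition of enzyme fluorescence in the single-dose primary screen is 50% or more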;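 note: 0% = DMSO with enzyme and 100% = substrate without enzyme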
ADAM17 inh – ADAM17 inhibitors, primary screen, biochemical, QFRET; Disintegrin and metalloproteinase domain-containing protein 17 (Homo sapiens), P78536; recombinant ADAM17, EDANS/DABCYL FRET peptide cleavage; inhibition, % at 6.95 µM; 0.83% of 370,000 active; AID 720648, 2013;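 active = inhibition above the mean of compounds lying between control limits plus 3 SD, set per campaign, cut at about 8.5% in these data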;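 note: 0% = DMSO-only wells as the low control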
Target sequence (P78536 215-824 limits assumed): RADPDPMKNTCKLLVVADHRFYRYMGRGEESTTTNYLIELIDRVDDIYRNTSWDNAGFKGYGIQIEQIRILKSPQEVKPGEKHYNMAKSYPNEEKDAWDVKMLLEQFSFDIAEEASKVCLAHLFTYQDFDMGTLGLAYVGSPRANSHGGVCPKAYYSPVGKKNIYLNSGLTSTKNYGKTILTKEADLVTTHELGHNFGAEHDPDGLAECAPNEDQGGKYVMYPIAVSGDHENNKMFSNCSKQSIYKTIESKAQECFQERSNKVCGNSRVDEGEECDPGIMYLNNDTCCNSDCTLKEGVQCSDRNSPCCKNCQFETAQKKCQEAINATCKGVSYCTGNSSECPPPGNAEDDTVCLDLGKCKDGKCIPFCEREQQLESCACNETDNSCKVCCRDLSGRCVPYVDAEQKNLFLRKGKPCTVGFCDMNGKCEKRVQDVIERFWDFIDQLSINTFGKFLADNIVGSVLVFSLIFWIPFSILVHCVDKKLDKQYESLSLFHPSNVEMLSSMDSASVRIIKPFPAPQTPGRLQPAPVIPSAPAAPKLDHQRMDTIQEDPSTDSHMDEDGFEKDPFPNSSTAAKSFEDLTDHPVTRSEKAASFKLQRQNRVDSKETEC
Active calls of the source: *; i = inactive; . = no result given. This is a sample that favours compounds with a hit; in the whole collection about 4.6% have one here.

SMILES	GRIN3A LBD mod	KLK7 zymogen act	ADAM10 inh	FAS-TE inh	ADAM17 inh
Cc1ccc(-c2csc(-c3c[nH]c4ccccc34)n2)c(C)c1	24.0*	-1.1	5.3	35.5	3.5
O=C(Nc1ccc(/C=C/c2nc3ccccc3o2)cc1)c1c(F)cccc1F	19.6*	-161.4	-123.4	10.3	-52.9
C=CCCC1CN(CCCC)S(=O)(=O)c2c(F)cccc2O1 (centres undefined)	18.1*	-0.6	-1.9	21.0	-0.4
Cc1ccc(O)c(-c2cc(C(=O)Nc3ccc(S(=O)(=O)Nc4nccc(C)n4)cc3)[nH]n2)c1	29.5*	0.1	-1.0	-4.7	0.1
Cc1ccc(NC(=O)c2ccc(NS(=O)(=O)c3c(C)noc3C)cc2)cc1C	30.1*	0.1	5.3	-0.3	-0.9
Cc1cccc(N2CCN(C(=O)c3cc(S(=O)(=O)N(C)C)ccc3Cl)CC2)c1C	.	.	4.9	.	0.1
Cc1ccc(C)c(NC(=O)CN2C(=O)COc3ccc(S(=O)(=O)N4CCCC4)cc32)c1	10.5*	1.5	-8.7	-2.5	-3.4
C=CCN1C(=O)[C@@H](CC(=O)N2CCOCC2)[C@]2(C(=O)OCC)CCCCC/C=C/12	.	-0.1	-7.8	.	-0.1
CC1CCN(S(=O)(=O)c2nnc(NC(=O)c3cccc(Cl)c3)s2)CC1	14.1*	0.9	-3.1	8.3	-2.3
N#Cc1c(N)nc(-c2ccccc2)nc1-c1ccccc1	10.0*	0.2	9.2	7.2	1.9
CNC(=O)CC1C(=O)N(Cc2ccccc2)C(=S)N1NC(=O)c1cccc(F)c1 (centres undefined)	14.0*	0.1	2.3	-9.7	-0.1
Nc1[nH]c2cc([N+](=O)[O-])ccc2c1-c1ccccn1	31.0*	0.2	-1.6	-2.3	4.4
Cc1ccc(CN2CCCCC(NC(=O)c3ccc(N(C)C)cc3)C2=O)cc1 (centres undefined)	.	0.3	-3.1	.	-3.2
CNC(=O)c1[nH]cnc1C(=O)NCC(=O)OC(C)(C)C	-1.3	0.9	-3.4	-8.7	-5.8
CC(C)COc1cccc(C(=O)Nc2ccc(CN3CCOCC3)cc2)c1	-0.7	0.1	-5.2	-2.4	-0.6
S=c1[nH]nc(CNc2ccc(Cl)cc2)n1Cc1ccccc1	0.8	0.1	9.6	-2.1	6.5
O=C(C[C@H]1C[C@H](C(=O)N2CCOCC2)[C@@]2(CCC3CCCC3)c3[nH]c4cc(-c5ccco5)ccc4c3CCN2C1=O)NCc1ccco1	-1.1	-6.7	-340.2	37.9	-87.1
N#Cc1c(/N=C/c2ccc(-c3ccccc3C(=O)O)o2)sc2c1CCCC2	0.7	0.3	-51.6	-0.3	-16.3
CCOC(=O)c1nnn(-c2nonc2-n2cccc2)c1CN1CCCCC1	17.8*	-0.1	1.7	17.6	-1.3
Cc1ccc(-n2c(SCC(=O)Nc3ccc(S(=O)(=O)Nc4cc(C)nc(C)n4)cc3)nnc2-c2ccc(C(C)(C)C)cc2)cc1	.	-0.4	12.1	.	7.4
COC(=O)[C@H](C)NC(=O)[C@H](CC(C)C)NC(=O)OC(C)(C)C	.	-0.4	0.4	.	-1.6
CCC(Oc1ccccc1)C(=O)Nc1ccccc1C(=O)N1CCN(C)CC1 (centres undefined)	11.1*	0.3	-5.3	-3.0	-0.1
Cc1ccc(S(=O)(=O)N2CC(O)CC2C(=O)OCC(=O)c2ccccc2Cl)cc1C (centres undefined)	24.5*	0.2	-3.7	4.8	-3.0
CCN(CC)CCCNC(=O)c1cc2c(-c3cccc(OC)c3)nn(C)c2s1	10.6*	11.3	-316.6	-0.1	-114.5
Cc1cccc(NC(=O)c2cc(-c3cc(C)c(C)cc3O)n[nH]2)c1	14.1*	-1.0	7.7	-2.1	-2.5
SMILES	GRIN3A LBD mod	KLK7 zymogen act	ADAM10 inh	FAS-TE inh	ADAM17 inh
O=C(O)C1C2C=CC(C2)C1C(=O)OC1CC2CCC1C2 (centres undefined)	13.7*	-0.5	0.8	-13.6	-5.6
COCCn1c(-c2ccc(NC(C)=O)cc2)nc2c1c(=O)[nH]c(=O)n2CC(C)C	-1.0	-0.7	-179.2	-3.8	-80.6
Clc1ccc(-c2cnc3ccccc3n2)cc1	4.6	-0.8	-20.3	1.9	-6.5
O=C(CSc1nnc(-c2ccc3c(c2)OCO3)n1-c1ccccc1)c1ccccc1	16.4*	0.6	-2.7	-3.5	1.1
CCCCCCCCN1C(=O)[C@@H](CC(=O)N2CCCCC2)C[C@@]2(C(=O)OC)C1=C[C@H](C(C)(C)C)O[C@@H]2C	.	-0.1	-4.1	.	-3.8
O=C(Nc1cc(S(=O)(=O)Nc2ccccc2Cl)ccc1O)c1cc2c(s1)CCCC2	11.9*	0.3	-2.3	-5.0	-4.5
CCCCOc1ccc(-c2cnc3ccccc3n2)cc1	22.1*	-8.0	-28.2	10.2	-12.1
O=C(CSc1nc(Nc2ccccc2)nc(N2CCOCC2)n1)Nc1ccccc1Cl	-4.6	0.0	-1.7	32.1	-1.2
Fc1cc(F)c(CSc2nnc(-c3cccnc3)n2Cc2ccccc2)cc1F	.	0.6	1.5	.	-1.1
Cn1c(O)c(/C=N/NC(=O)c2cc3ccccc3cc2O)c2ccccc21	21.3*	-2.2	-5.3	29.3	-2.2
Cn1c2ccccc2c(=O)c2cc(C#Cc3cccc(N)c3)ccc21	22.5*	.	.	8.0	.
O=C(NC1CC1)c1c(O)c2ccccc2[nH]c1=O	0.1	0.1	-7.5	0.4	-2.6
Cc1ccc(CN2CCN(CC(=O)N=Nc3c(O)[nH]c4ccccc34)CC2)cc1	19.9*	0.9	3.9	-2.9	0.2
CSc1nc2ccc(NC(=O)c3cccs3)cc2s1	20.2*	0.9	-5.5	6.0	0.8
CCCc1ccc(OCC(=O)O)cc1	1.1	0.2	-1.8	-10.6	2.2
COc1cccc(OC)c1C(=O)Nc1ccc2c(c1)Cc1ccccc1-2	-2.9	0.3	-0.9	10.8	-2.0
CC(=O)Nc1ccc(NC(=O)c2cc(-c3ccc(C)cc3O)n[nH]2)cc1	29.8*	0.2	-3.5	-5.2	-3.5
O=C(CNC(=S)N(Cc1ccccc1F)C1CCCCC1)NC1CC1	11.2*	0.1	1.2	-1.0	-2.9
Cc1ccc(C)c(Cn2nnc3c(=O)[nH]c(C4CCCN(C(=O)CC(C)C)C4)nc32)c1 (centres undefined)	-1.9	.	.	-4.2	.
CCCCNC(=S)NCC(c1ccccc1)c1c[nH]c2ccccc12 (centres undefined)	29.9*	-0.2	13.2	14.6	8.0
CCOc1ccc(NC(=O)Nc2ccc3c(c2)N(C)C(=O)CS3)cc1	18.4*	-0.5	-5.3	4.3	-0.5
C[C@@H]1CN([C@@H](C)CO)C(=O)c2cc(NC(=O)Nc3cccc4ccccc34)ccc2O[C@@H](C)CCCCO[C@H]1CN(C)C(=O)c1ccccc1	.	-2.4	-66.3	11.4	-17.2
O=C(Nc1ccccc1)Nc1ccccc1Br	-11.9	-0.4	8.7	0.2	1.3
O=C(Nc1ccccc1)c1cccnc1NCCc1ccccc1	-7.0	-0.2	-28.3	27.6	-3.2
COc1ccc2cc(C(=O)Nc3ccc(S(N)(=O)=O)cc3)sc(=O)c2c1OC	22.5*	1.6	-35.8	-6.8	-11.0
Cc1ccc(NC(=O)CSc2ccccc2NC(=O)c2ccccc2Cl)cc1Cl	11.0*	-0.4	-2.9	18.6	-0.5
